Screening data deposited in PubChem by National Center for Advancing Translational Sciences (NCATS).
PK Bst = Pyruvate Kinase. purified pyruvate kinase, luminescence ATP production; ribose 5-phosphate activator present at AC10. Potency, µM. 51,000 compounds, 1.2% hits. AID 361, 2006; in the data active means potency below about 11 µM; inconclusive means mostly about 12 µM to 25 µM;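 the screen sought inhibitors and activators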
HADH2 inh = qHTS Assay for Inhibitors of HADH2 (Hydroxyacyl-Coenzyme A Dehydrogenase, Type II) | 3-hydroxyacyl-CoA dehydrogenase type-2 (Homo sapiens), Q99714 | recombinant HADH2, NADH fluorescence, beta-hydroxybutyryl-CoA | Potency, µM (doses to about 57.1 µM), most hits filed as inhibitors | 73,000 compounds, 3.4% hits | AID 886, 2007; further: nearly all actives have a fitted effect of over 60% in size
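Activity measured as NADH fluorescence gain (360/450 nm), taken as the change between first and last reads of a 4-min kinetic run. Conditions: pH 9.0 Tris buffer, 20 nM E. coli-expressed His-tagged enzyme, 1 mM NAD+, 90 uM beta-hydroxybutyryl-CoA; 15-min compound preincubation.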
ALOX15 inhib = qHTS Assay for Inhibitors of 15-hLO (15-human lipoxygenase). 74,000 compounds, 1.4% hits. purified 15hLO-1, xylenol orange hydroperoxide absorbance. Potency, µM (highest dose often 57.1 µM), usual class: inhibitors; further: nearly all actives have a fitted effect of over 55% in size
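40 nM 15hLO-1 + cpd, 15 min RT; start w/ 50 uM AA (final), 6 min RT; stop/detect w/ 200 uM XO + 300 uM Fe(II) in 50 mM H2SO4, 30 min; A573/A405. Buffer 25 mM Hepes pH 7.5, 0.01% Triton X-100. No-enzyme wells as negative control.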
ERK AVP block = qHTS Assay for Inhibitors of the ERK Signaling Pathway using a Homogeneous Screening Assay. HEK293-V1b, vasopressin-stimulated pERK AlphaScreen. 72,000 compounds, 0.99% hits. AID 995, 2007. Potency, µM (highest dose often 57.5 µM), usual class: inhibitors; further: nearly all actives have a fitted effect of over 55% in size
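qHTS, compounds titrated on V1b-expressing HEK293 cells. Preincubation 30 min at 37C, vasopressin 25 nM for 5 min, lysis 10 min, bead incubation 5 hr at room temperature.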
HSD17B inhib = qHTS Assay for Inhibitors of HSD17B4, hydroxysteroid (17-beta) dehydrogenase 4 | 3-hydroxyacyl-CoA dehydrogenase type-2 (Homo sapiens), Q99714 | recombinant HSD17B10, NADH fluorescence kinetic | Potency, µM (top dose mostly 57.1 µM), hits mostly inhibitors | 75,000 compounds, 7.6% hits | AID 893, 2007;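 further: the protocol describes HADH2 (HSD17B10) and not the HSD17B4 of the title; nearly all actives have a fitted effect of over 70% in size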
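20 nM HADH2, pH 9.0 Tris/Tween; cpd preinc 15 min RT; start w/ 1 mM NAD+ + 90 uM b-hydroxybutyryl-CoA; kinetic fluor ex360/em450 q30s x 4 min; delta last-first.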
Luciferase inh = qHTS Assay for Inhibitors of Firefly Luciferase. purified firefly luciferase, luminescence, 8 min. Luciferin 4-monooxygenase (Photinus pyralis), P08659. AID 411, 2009. 72,000 compounds, 2.2% hits. Potency, µM (top dose mostly 57.1 µM), hits mostly inhibitors; further: nearly all actives have a fitted effect of over 40% in size
Target sequence (P08659 whole entry, looked up): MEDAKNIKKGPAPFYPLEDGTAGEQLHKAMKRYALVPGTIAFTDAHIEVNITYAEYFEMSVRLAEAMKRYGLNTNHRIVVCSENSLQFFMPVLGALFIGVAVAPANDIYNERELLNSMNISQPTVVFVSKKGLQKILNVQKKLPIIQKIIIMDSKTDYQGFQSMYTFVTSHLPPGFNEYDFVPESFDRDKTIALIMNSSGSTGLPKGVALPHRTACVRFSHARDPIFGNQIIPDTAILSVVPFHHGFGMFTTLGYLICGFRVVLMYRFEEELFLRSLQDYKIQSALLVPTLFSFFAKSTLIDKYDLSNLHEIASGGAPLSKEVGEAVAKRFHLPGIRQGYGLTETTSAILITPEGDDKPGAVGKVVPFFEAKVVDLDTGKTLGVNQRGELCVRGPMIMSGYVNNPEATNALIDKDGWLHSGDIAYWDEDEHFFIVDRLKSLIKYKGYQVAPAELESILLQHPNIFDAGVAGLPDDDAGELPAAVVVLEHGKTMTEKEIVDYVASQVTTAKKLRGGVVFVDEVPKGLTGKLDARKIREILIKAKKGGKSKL
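Here, luciferase activity is measured as luminescence following an 8 min room-temperature reaction at 10 uM ATP, pH 7.2. Every library sample is titrated.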
A number is an active result; – = inactive; ? = inconclusive; · = no result given; [ ] = another dose, or the depositor's remark. Sampled rows, rich in hits. Any-hit rate of the full collection: about 11%. Unless noted, the call rests on the fitted dose curve; in most records, active means well fitted curve in the direction sought with a large enough effect; inconclusive means small, poorly fitted or top-dose-only effect, or another doubt; inactive means no such curve, though single readings can be large; an effect the other way counts as inactive or inconclusive.

SMILES	PK Bst	HADH2 inh	ALOX15 inhib	ERK AVP block	HSD17B inhib	Luciferase inh
CSc1nc2ccc(NC(=O)C3CCCO3)cc2s1 (configuration not stated)	–	–	–	–	–	25µM
Cc1nc2sc3c(c2c(=O)[nH]1)CCC3	·	–	–	–	–	–
CSCSC1=C(C#N)C(c2ccccc2Cl)C(C(C)=O)=C(C)N1 (configuration not stated)	·	·	25µM	–	·	–
N#C/C(=C\c1ccc[nH]1)Sc1nc2ccccc2s1	–	–	16µM	?	?	–
CCc1nnc(NC(=O)CSc2nnc(-c3ccccc3OC)n2-c2ccccc2)s1	–	–	–	–	–	–
COC(=O)C1=CN(C2CC2)C=C(C(=O)OC)C1c1ccccc1OC	–	25µM	–	–	20µM	–
C(=Nc1ccc2c(c1)Cc1ccccc1-2)c1ccccn1	·	–[11.4 µM]	–[11.4 µM]	–[11.5 µM]	–[11.4 µM]	–[11.4 µM]
Oc1ccc(O)cc1	·	0.4µM	?	–	1.3µM	–
CCN(CC)[C@@H](C)C(=O)N1c2ccccc2Sc2ccccc21	·	–	·	·	·	–
COc1cc(C(=O)Nc2cccc(-c3nc4cc(C)ccc4o3)c2)cc(OC)c1OC	·	–	–	·	–	·
O=C(Nc1nc(=O)c2ccccc2s1)c1ccccc1	–	·	·	·	·	–
Cc1ccccc1-c1ccc2ncnc(NCc3cccnc3)c2c1	·	?	–	?	?	–[2.29 µM]
O=C(Nc1nc2c(s1)C(=O)CCC2)c1ccccc1	·	–	–	–	–	13µM
COC(=O)C1=C(C)NC(C)=C(C(=O)OC)C1c1ccc(NC(C)=O)cc1	–	–	–	–	25.1µM	–
O=C(COC(=O)c1ccc[nH]c1=O)c1ccc(Cl)s1	–	–	–	–	–	–
C=CCCC	·	–	–	–	–	·
COc1ccc(N2CCN(c3nc(NCCc4ccc(OC)c(OC)c4)nc(OC)n3)CC2)cc1	·	–	–	16µM	–	–
CC(C)(C)C(=O)Nc1ccccc1C(=O)NCc1ccco1	·	–	?	–	–	–
O=C(O)CCC(=O)N1CCN(c2ccc(C(=O)c3ccc(F)cc3)cc2)CC1	–	?	–	–	–	–
Cn1c(SCC(=O)N2CCCc3ccccc32)nnc1-c1cccs1	–	–	–	–	–	–
C=C(C)CNCCN	·	–[11.4 µM]	–[11.4 µM]	–[11.5 µM]	–[11.4 µM]	–[11.4 µM]
O=C(c1ccccc1)c1ccc(N2CCCC2)cc1	·	–	?	–	–	13µM
CC(=O)Nc1nc(-c2cccs2)cs1	·	?	–	?	–	–
N#Cc1ccc(OCc2nnc(SCC(=O)N3CCCc4ccccc43)n2-c2ccccc2)cc1	–	–	2.5µM	–	–	–
O=C(Cn1ncn2c(cc3ccccc32)c1=O)NCc1ccco1	–	?	?	–	25.1µM	–
SMILES	PK Bst	HADH2 inh	ALOX15 inhib	ERK AVP block	HSD17B inhib	Luciferase inh
COC(=O)C/C=C\[C@@H](C)[C@@H](/C=N\OC[C@@H]1O[C@H](c2ccccc2)C=C[C@@H]1Oc1ccc(OC)cc1)OC	·	–[11.4 µM]	–[11.4 µM]	–[11.5 µM]	–[11.4 µM]	–[11.4 µM]
O=C1C2=CC[C@H]3C(=O)N(Cc4ccccc4)C(=O)[C@@H]3[C@@H]2[C@H](O)[C@@H]2O[C@H]12	·	–[11.4 µM]	–[11.4 µM]	–[11.5 µM]	–[11.4 µM]	–[11.4 µM]
O=C(NCCCc1ccccc1)c1ccccc1O	·	?	–[11.4 µM]	–	25µM	–
Nc1ccccc1C(=O)/C=C\c1ccc2c(c1)OCO2	·	–[11.4 µM]	–[11.4 µM]	–[11.5 µM]	–[11.4 µM]	3.16µM
CC[C@@H](c1ccccc1)n1c(=O)n2n(c1=O)[C@H]1[C@H](O)[C@H]3O[C@@H]3/C(=N/OC[C@@H](O)COCc3ccco3)[C@@H]1CC2	·	–[11.4 µM]	–[11.4 µM]	–[11.5 µM]	–[11.4 µM]	–[11.4 µM]
COc1cccc(-c2nccc(NCc3cccnc3)n2)c1	·	?	–	–	20µM	–[2.29 µM]
Cc1cc(=O)n2[nH]c(C)c(-c3ccccc3)c2n1	·	–	–	–	25µM	–
COc1ccc(-n2c(Cc3cccn3C)nnc2SCC(=O)N2CCCc3ccccc32)cc1	–	–	13µM	–	?	–
Cn1c(=O)[nH]c(=O)c2c1nc(Br)n2CCCSc1nc2ccccc2o1	–	?	–	32µM	–	–
CC1C(=O)C(C)C(c2ccc3c(c2)OCO3)NC1c1ccc2c(c1)OCO2 (configuration not stated)	–	–	–	–	–	–
Cc1ccc2c(c1)c(C)c(C)n2CC(O)Cn1nnc2ccccc21 (configuration not stated)	–	–	?	?	?	–
c1ccc(CN2COc3c(ccc4c5c(ccc34)CN(Cc3ccccc3)CO5)C2)cc1	·	–[11.4 µM]	–[11.4 µM]	–[11.5 µM]	–[11.4 µM]	–[11.4 µM]
Nc1nc(-c2ccc3ccccc3c2)cc(-c2cc(-c3ccc4ccccc4c3)nc(N)n2)n1	·	–[11.4 µM]	–[11.4 µM]	–[11.5 µM]	–[11.4 µM]	–[11.4 µM]
O=C(O)c1ccc2cc[nH]c2c1	–	–	–	–	25µM	–
CCc1ccc2nc(NC(=O)c3cc(C)on3)sc2c1	–	–	–	–	–	–
COc1ccc(Cn2nnnc2CN(Cc2cc3cc(C)ccc3[nH]c2=O)C2CCCC2)cc1	–	–	–	–	–	–
O=C(N/N=C1/C[C@@H](O)[C@@H](O)[C@@H]2[C@@H]3C(=O)N(Cc4ccccc4)C(=O)[C@H]3CC[C@@H]12)OCc1ccccc1	·	–[11.4 µM]	–[11.4 µM]	–[11.5 µM]	–[11.4 µM]	–[11.4 µM]
CCCC(=O)NCCc1c2n(c3ccc(OC)cc13)Cc1ccccc1-2	·	25µM	–	?	4µM	–
CCOc1ccc(-c2cc(C(=O)N3CCN(C)CC3)c3ccccc3n2)cc1	3.1	–	–	–	13µM	2µM
